Several values for one entry are separate records, joined by “and”; a condition that tells them apart may be missing. Equal entries are not always repeated. Results filed as inconclusive are left out. Where a call stands in place of a potency, no number is given. Activity calls are given as the source filed them. Unless noted, no rule for the calls is given here.
system: astro; assay: Drug repurposing screens with cells derived from glioblastoma tumor samples (AID 1345199; active = well fitted inhibition curve with a large enough effect; also: nearly all actives have a fitted effect of over 40% in size); conditions: viability, ATP luminescence, 48 h; series mostly up to 45.9 µM
How it was run: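 Primary testing used CD133+ neurospheres from four GBM patients, seven concentrations, 48 h exposure and ATP-based viability; confirmation added three slower-growing patient lines.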

| Structure (SMILES) | Potency |
| --- | --- |
| O=C1N=C2SCCN2C(=O)C1Cc1ccc(Cl)cc1 (stereo not given) | inactive |
| c1ccc2c(c1)OCC(CN1CCCCC1)O2 (stereo not given) | inactive |
| COc1cc(S(C)=O)ccc1-c1nc2ncccc2[nH]1 (stereo not given) | inactive |
| O=C1CC[C@@H](C(=O)N[C@H]2C[C@@H]2c2ccccc2)N1 | inactive |
| CO/N=C(\C(=O)N[C@@H]1C(=O)N2C(C(=O)[O-])=C(C[n+]3cccc4c3CCC4)CS[C@H]12)c1csc(N)n1 | inactive |
| CCCCC | inactive |
| CCc1ncnc2cc(OC)c(OC)cc12 | inactive |
| CN(Cc1ccccc1)Cc1ccccc1 | inactive |
| C=CC[N@@+]12CC[C@@]34c5ccccc5N5/C=C6/[C@H]7C[C@H]8[C@@]9(CC[N@@+]8(CC=C)C/C7=C/CO)c7ccccc7N(/C=C(/[C@@H](C[C@@H]31)/C(=C\CO)C2)[C@H]54)[C@@H]69 | inactive |
| O=[N+]([O-])O[C@@H]1CO[C@H]2[C@@H]1OC[C@@H]2O | inactive |
| CO/N=C(\C(=O)N[C@@H]1C(=O)N2C(C(=O)O)=C(CSC(=O)c3ccco3)CS[C@H]12)c1csc(N)n1 | inactive |
| CC/C=C\C/C=C\C/C=C\C/C=C\C/C=C\CCCC(=O)O | inactive |
| CC/C=C\C/C=C\C/C=C\C/C=C\C/C=C\C/C=C\CCC(=O)O | inactive |
| CO | inactive |
| CC[C@H]1OC(=O)[C@H](C)[C@@H](O[C@H]2C[C@@](C)(OC)[C@@H](O)[C@H](C)O2)[C@H](C)[C@@H](O[C@@H]2O[C@H](C)C[C@H](N(C)C)[C@H]2O)[C@](C)(O)C[C@@H](C)CN(C)[C@H](C)[C@@H](O)[C@]1(C)O | inactive |
| NC(Cc1ccccc1)C(=O)O (stereo not given) | inactive |
| NCCN | inactive |
| NC(N)=NCC1COc2ccccc2O1 (stereo not given) | inactive |
| CNCC(=O)N[C@@H](CCCN=C(N)N)C(=O)N[C@H](C(=O)N[C@@H](Cc1ccc(O)cc1)C(=O)N[C@H](C(=O)N[C@@H](Cc1cnc[nH]1)C(=O)N1CCC[C@H]1C(=O)N[C@@H](C)C(=O)O)C(C)C)C(C)C | inactive |
| Nc1ncnc2c1ncn2CCOCP(=O)(O)O | inactive |
| CCC(Cc1c(I)cc(I)c(O)c1I)C(=O)O (stereo not given) | inactive |
| OB(O)O | inactive |
| CC(C)(COP(=O)(O)OP(=O)(O)OC[C@H]1O[C@@H](n2cnc3c(N)ncnc32)[C@H](O)[C@@H]1OP(=O)(O)O)C(O)C(=O)NCCC(=O)NCCS (stereo not given in full) | inactive |

target: Nuclear receptor subfamily 1 group I member 2 (Rattus norvegicus) (UniProt Q9R1A7); assay: qHTS assay for small molecule activators of the rat pregnane X receptor (rPXR) signaling pathway (AID 651751); conditions: rPXR reporter cells, luciferase (One-Glo), 24 h
Sequence (Q9R1A7 whole entry, looked up): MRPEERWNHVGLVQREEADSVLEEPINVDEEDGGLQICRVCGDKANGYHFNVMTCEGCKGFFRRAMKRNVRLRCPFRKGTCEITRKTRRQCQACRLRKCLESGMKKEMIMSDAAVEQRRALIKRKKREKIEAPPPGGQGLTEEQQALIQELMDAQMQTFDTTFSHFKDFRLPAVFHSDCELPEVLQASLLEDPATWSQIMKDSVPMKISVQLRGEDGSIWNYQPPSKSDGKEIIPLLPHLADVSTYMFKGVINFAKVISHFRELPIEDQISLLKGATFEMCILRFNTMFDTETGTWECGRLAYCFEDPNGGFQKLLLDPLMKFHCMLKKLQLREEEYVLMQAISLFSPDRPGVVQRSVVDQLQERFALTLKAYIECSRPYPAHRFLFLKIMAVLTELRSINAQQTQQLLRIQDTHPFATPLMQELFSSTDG

| Structure (SMILES) | max response |
| --- | --- |
| Cc1ccc(S(=O)(=O)O)cc1C | 0.795% (inactive) |
| Cc1ccc(S(=O)(=O)NCl)cc1 | -0.198% (inactive) |
| CC/C=C\C/C=C\C/C=C\CCCCCCCC(=O)O | -2.75% (inactive) |
| CCCCC(CC)COS(=O)(=O)O (stereo not given) | 0.915% (inactive) |
| CN(CCO)CC(O)Cn1cnc2c1c(=O)n(C)c(=O)n2C (stereo not given) (tested in a mixture with another compound) | -1.56% (inactive) |
| CCCCC | -1.73% (inactive) |
| CO | 4.07% (inactive) |
| CC[C@H]1OC(=O)[C@H](C)[C@@H](O[C@H]2C[C@@](C)(OC)[C@@H](O)[C@H](C)O2)[C@H](C)[C@@H](O[C@@H]2O[C@H](C)C[C@H](N(C)C)[C@H]2O)[C@](C)(O)C[C@@H](C)CN(C)[C@H](C)[C@@H](O)[C@]1(C)O | -1.6% (inactive) |
| Nc1nccs1 | -2.21% (inactive) |
| NCCN | 4.88% (inactive) |
| OB(O)O | 1.69% (inactive) and 5.36% (inactive) |

system: not listed separately; assay: qHTS assay for small molecule activators of the human pregnane X receptor (PXR) signaling pathway (AID 720659); conditions: DPX-2 HepG2 CYP3A4-luciferase, 24 h; series mostly up to 92.3 µM

| Structure (SMILES) | outcome |
| --- | --- |
| Cc1ccc(S(=O)(=O)O)cc1C | inactive |
| Cc1ccc(S(=O)(=O)NCl)cc1 | inactive |
| CC/C=C\C/C=C\C/C=C\CCCCCCCC(=O)O | inactive |
| CCCCC(CC)COS(=O)(=O)O (stereo not given) | inactive |
| CN(CCO)CC(O)Cn1cnc2c1c(=O)n(C)c(=O)n2C (stereo not given) (tested in a mixture with another compound) | inactive |
| CCCCC | inactive |
| CO | inactive |
| CC[C@H]1OC(=O)[C@H](C)[C@@H](O[C@H]2C[C@@](C)(OC)[C@@H](O)[C@H](C)O2)[C@H](C)[C@@H](O[C@@H]2O[C@H](C)C[C@H](N(C)C)[C@H]2O)[C@](C)(O)C[C@@H](C)CN(C)[C@H](C)[C@@H](O)[C@]1(C)O | inactive |
| Nc1nccs1 | inactive |
| NCCN | inactive |
| OB(O)O | inactive |

From PubChem BioAssay (NCATS)
